# Results: the supplement of paper PMC7057948, “A genome-wide approach for identification and characterisation of metabolite-inducible systems” (Nature Communications, 2020)
# Columns and labels:
# Details in all cases: inducer concentration 5 mM; 6 h; Cupriavidus necator H16; minimal medium + 0.4% gluconate
# [1] = system: AcoR/P_H16_RS19445 acetoin biosensor (pEH052); assay: relative induction of RFP reporter vs primary effector (background-corrected); higher = stronger activation of the biosensor
# Procedure: (§1)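 C. necator H16 strains, each carrying one of 21 transcription factor/inducible promoter–mRFP biosensor plasmids, were grown in minimal medium in 96-well plates (robotic platform). Each was exposed to 46 structurally or metabolically related compounds at 5 mM at 30 °C. OD-normalised RFP fluorescence was read 6 h later and expressed as relative induction (%) = 100 × (FL compound − FL uninduced)/(FL primary inducer − FL uninduced); mean of n=4.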
# [2] = system: AraC/P_araBAD L-arabinose biosensor (pEH176); assay: as above
# Procedure: as §1
# [3] = system: BenM/P_H16_RS09790 benzoate biosensor (pEH148); assay: as above
# Procedure: as §1
# [4] = system: FdsR/P_H16_RS03165 formate biosensor (pEH134); assay: as above
# Procedure: as §1
# [5] = system: GabR/P_H16_RS23655 GABA biosensor (pEH256); assay: as above
# Procedure: as §1
# [6] = system: HpdR/P_H16_RS18295 3-hydroxypropanoate biosensor (pEH010); assay: as above
# Procedure: as §1
# [7] = system: KynR/P_H16_RS14030 L-kynurenine biosensor (pEH136); assay: as above
# Procedure: as §1
# [8] = system: NahR/P_H16_RS08125 salicylate biosensor (pEH042); assay: as above
# Procedure: as §1
# [9] = system: OapR/P_H16_RS01330 beta-alanine biosensor (pEH147); assay: as above
# Procedure: as §1
# [10] = system: PcaQ/P_H16_RS30145 3,4-dihydroxybenzoate biosensor (pEH161); assay: as above
# Procedure: as §1
# [11] = system: PhgR/P_H16_RS05530 phenylglyoxylate biosensor (pEH155); assay: as above
# Procedure: as §1
# [12] = system: PhhR/P_H16_RS18365 L-phenylalanine biosensor (pEH137); assay: as above
# Procedure: as §1
# [13] = system: SauR/P_H16_RS13695 sulfonatoacetate biosensor (pEH157); assay: as above
# Procedure: as §1
# [14] = system: TtdR/P_H16_RS10665 tartrate biosensor (pEH083); assay: as above
# Procedure: as §1
# [15] = system: XdhR/P_H16_RS05055 xanthine biosensor (pEH154); assay: as above
# Procedure: as §1
# [16] = system: heterologous inducible system pEH002 (rhamnose/acrylate/cumate/itaconate set); assay: as above
# Procedure: as §1
# [17] = system: heterologous inducible system pEH020 (rhamnose/acrylate/cumate/itaconate set); assay: as above
# Procedure: as §1
# [18] = system: heterologous inducible system pEH040 (rhamnose/acrylate/cumate/itaconate set); assay: as above
# Procedure: as §1
# [19] = system: heterologous inducible system pEH086 (rhamnose/acrylate/cumate/itaconate set); assay: as above
# Procedure: as §1
# [20] = system: AcoR/P_H16_RS19445 acetoin biosensor (pEH052); assay: relative induction of RFP reporter vs primary effector; higher = stronger activation
# Procedure: (§2)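 Orthogonality screen of 21 primary inducers against 21 transcription factor/inducible promoter–mRFP biosensors in C. necator H16 in minimal medium, robotic 96-well format, 5 mM inducer, 30 °C. OD-normalised RFP fluorescence was read 6 h later and expressed as relative induction (%) = 100 × (FL compound − FL uninduced)/(FL primary inducer − FL uninduced); mean of n=4. Cognate pairs (100% by definition) omitted.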
# [21] = system: AraC/P_araBAD L-arabinose biosensor (pEH176); assay: as above
# Procedure: as §2
# [22] = system: BadR/P_H16_RS27200 cyclohexanecarboxylate biosensor (pEH159); assay: as above
# Procedure: as §2
# [23] = system: BenM/P_H16_RS09790 benzoate biosensor (pEH148); assay: as above
# Procedure: as §2
# [24] = system: FdsR/P_H16_RS03165 formate biosensor (pEH134); assay: as above
# Procedure: as §2
# [25] = system: GabR/P_H16_RS23655 GABA biosensor (pEH256); assay: as above
# Procedure: as §2
# [26] = system: HpdA/P_H16_RS24175 L-tyrosine biosensor (pEH158); assay: as above
# Procedure: as §2
# [27] = system: NahR/P_H16_RS08125 salicylate biosensor (pEH042); assay: as above
# Procedure: as §2
# [28] = system: OapR/P_H16_RS01330 beta-alanine biosensor (pEH147); assay: as above
# Procedure: as §2
# [29] = system: PhgR/P_H16_RS05530 phenylglyoxylate biosensor (pEH155); assay: as above
# Procedure: as §2
# [30] = system: SauR/P_H16_RS13695 sulfonatoacetate biosensor (pEH157); assay: as above
# Procedure: as §2
# [31] = system: TtdR/P_H16_RS10665 tartrate biosensor (pEH083); assay: as above
# Procedure: as §2
# [32] = system: XdhR/P_H16_RS05055 xanthine biosensor (pEH154); assay: as above
# Procedure: as §2
# [33] = system: heterologous L-rhamnose-inducible system; assay: as above
# Procedure: as §2
# [34] = system: heterologous acrylate-inducible system; assay: as above
# Procedure: as §2
# [35] = system: heterologous cumate-inducible system; assay: as above
# Procedure: as §2
# [36] = system: heterologous itaconate-inducible system; assay: as above
# Procedure: as §2
# [37] = system: PcaQ/P_H16_RS30145 3,4-dihydroxybenzoate biosensor (pEH161); assay: as above
# Procedure: as §2
# 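Throughout, for relative induction of RFP reporter vs primary effector (background-corrected): RFP excited at 585 nm with emission read at 620 nm, culture medium blanks subtracted from fluorescence and absorbance prior to normalisation.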
smiles,measurement,setting,value
CC(=O)CCC(=O)O [levulinic acid],relative induction of RFP reporter,[1],-2.12%
same,relative induction of RFP reporter,[2],0.00636%
same,relative induction of RFP reporter,[3],-0.0388%
same,relative induction of RFP reporter,[4],-11.8%
same,relative induction of RFP reporter,[5],-2.89%
same,relative induction of RFP reporter,[6],-0.37%
same,relative induction of RFP reporter,[7],-0.594%
same,relative induction of RFP reporter,[8],-0.0149%
same,relative induction of RFP reporter,[9],-1.91%
same,relative induction of RFP reporter,[10],-0.265%
same,relative induction of RFP reporter,[11],-0.187%
same,relative induction of RFP reporter,[12],-0.623%
same,relative induction of RFP reporter,[13],-0.0306%
same,relative induction of RFP reporter,[14],1.16%
same,relative induction of RFP reporter,[15],-0.941%
same,relative induction of RFP reporter,[16],0.0157%
same,relative induction of RFP reporter,[17],-1.82%
same,relative induction of RFP reporter,[18],-1.61%
same,relative induction of RFP reporter,[19],-0.139%
"O=C(O)c1ccc(O)c(O)c1 [3,4-dihydroxybenzoate]",relative induction of RFP reporter,[20],-0.382%
same,relative induction of RFP reporter,[21],-0.0224%
same,relative induction of RFP reporter,[22],-0.555%
same,relative induction of RFP reporter,[23],-0.0316%
same,relative induction of RFP reporter,[24],8.18%
same,relative induction of RFP reporter,[25],-1.96%
same,relative induction of RFP reporter,[26],-0.149%
same,relative induction of RFP reporter,[27],0.0143%
same,relative induction of RFP reporter,[28],-1.27%
same,relative induction of RFP reporter,[29],-0.535%
same,relative induction of RFP reporter,[30],0.0892%
same,relative induction of RFP reporter,[31],-0.148%
same,relative induction of RFP reporter,[32],-0.547%
same,relative induction of RFP reporter,[33],0.0186%
same,relative induction of RFP reporter,[34],-0.891%
same,relative induction of RFP reporter,[35],-0.667%
same,relative induction of RFP reporter,[36],0.251%
OC1OC[C@H](O)[C@H](O)[C@H]1O (mixture of isomers) [L-arabinose],relative induction of RFP reporter,[20],-0.298%
same,relative induction of RFP reporter,[22],-0.67%
same,relative induction of RFP reporter,[23],-0.0174%
same,relative induction of RFP reporter,[24],-1.73%
same,relative induction of RFP reporter,[25],-0.944%
same,relative induction of RFP reporter,[26],0.0304%
same,relative induction of RFP reporter,[27],-0.0109%
same,relative induction of RFP reporter,[28],-0.0273%
same,relative induction of RFP reporter,[37],-0.0772%
same,relative induction of RFP reporter,[29],-0.169%
same,relative induction of RFP reporter,[30],-0.00743%
same,relative induction of RFP reporter,[31],-0.392%
same,relative induction of RFP reporter,[32],-0.221%
same,relative induction of RFP reporter,[33],0.00935%
same,relative induction of RFP reporter,[34],-0.681%
same,relative induction of RFP reporter,[35],-0.337%
same,relative induction of RFP reporter,[36],0.00235%
O=c1cc[nH]c(=O)[nH]1 [uracil],relative induction of RFP reporter,[1],-0.264%
same,relative induction of RFP reporter,[2],-0.0292%
same,relative induction of RFP reporter,[3],-0.0102%
same,relative induction of RFP reporter,[4],2.09%
same,relative induction of RFP reporter,[5],0.468%
same,relative induction of RFP reporter,[6],0.292%
same,relative induction of RFP reporter,[7],1.02%
same,relative induction of RFP reporter,[8],0.0235%
same,relative induction of RFP reporter,[9],0.971%
same,relative induction of RFP reporter,[10],-0.0843%
same,relative induction of RFP reporter,[11],-0.376%
same,relative induction of RFP reporter,[12],0.347%
same,relative induction of RFP reporter,[13],-0.0169%
same,relative induction of RFP reporter,[14],-0.0341%
same,relative induction of RFP reporter,[15],0.952%
same,relative induction of RFP reporter,[16],0.0212%
same,relative induction of RFP reporter,[17],0.742%
same,relative induction of RFP reporter,[18],-0.00512%
same,relative induction of RFP reporter,[19],0.875%
N[C@@H](Cc1ccc(O)cc1)C(=O)O [L-tyrosine],relative induction of RFP reporter,[20],-2.55%
same,relative induction of RFP reporter,[21],0.00497%
same,relative induction of RFP reporter,[22],0.136%
same,relative induction of RFP reporter,[23],-0.0654%
same,relative induction of RFP reporter,[24],-2.95%
same,relative induction of RFP reporter,[25],-2.3%
same,relative induction of RFP reporter,[27],0.00647%
same,relative induction of RFP reporter,[28],-1.24%
same,relative induction of RFP reporter,[37],0.392%
same,relative induction of RFP reporter,[29],-0.239%
same,relative induction of RFP reporter,[30],0.00275%
same,relative induction of RFP reporter,[31],1.67%
same,relative induction of RFP reporter,[32],-1.38%
same,relative induction of RFP reporter,[33],0.00824%
same,relative induction of RFP reporter,[34],-2.03%
same,relative induction of RFP reporter,[35],-2.72%
same,relative induction of RFP reporter,[36],0.264%
O=C(O)C(=O)c1ccccc1 [phenylglyoxylate],relative induction of RFP reporter,[20],-2.12%
same,relative induction of RFP reporter,[21],-0.003%
same,relative induction of RFP reporter,[22],-0.214%
same,relative induction of RFP reporter,[23],16.8%
same,relative induction of RFP reporter,[25],-2.13%
same,relative induction of RFP reporter,[26],-0.159%
same,relative induction of RFP reporter,[27],0.00691%
same,relative induction of RFP reporter,[28],-1.44%
same,relative induction of RFP reporter,[37],-0.114%
same,relative induction of RFP reporter,[30],0.0193%
same,relative induction of RFP reporter,[31],-0.379%
same,relative induction of RFP reporter,[32],-1.19%
same,relative induction of RFP reporter,[33],-0.00891%
same,relative induction of RFP reporter,[34],-2.28%
same,relative induction of RFP reporter,[35],-1.12%
same,relative induction of RFP reporter,[36],-0.288%
O=C(O)C(O)C(O)C(=O)O (stereo unspecified) [tartrate],relative induction of RFP reporter,[20],0.491%
same,relative induction of RFP reporter,[21],-0.00769%
same,relative induction of RFP reporter,[22],-0.687%
same,relative induction of RFP reporter,[23],0.00705%
same,relative induction of RFP reporter,[24],-1.89%
same,relative induction of RFP reporter,[25],0.312%
same,relative induction of RFP reporter,[26],-0.0207%
same,relative induction of RFP reporter,[27],0.0221%
same,relative induction of RFP reporter,[28],-0.132%
same,relative induction of RFP reporter,[37],0.0285%
same,relative induction of RFP reporter,[29],-0.242%
same,relative induction of RFP reporter,[30],0.033%
same,relative induction of RFP reporter,[32],-0.458%
same,relative induction of RFP reporter,[33],0.0177%
same,relative induction of RFP reporter,[34],-0.36%
same,relative induction of RFP reporter,[35],-0.8%
same,relative induction of RFP reporter,[36],0.359%
"O=C(O)/C=C\C=C/C(=O)O [cis,cis-muconate]",relative induction of RFP reporter,[1],-0.277%
same,relative induction of RFP reporter,[2],-0.0203%
same,relative induction of RFP reporter,[3],-0.00774%
same,relative induction of RFP reporter,[4],0.498%
same,relative induction of RFP reporter,[5],-1.92%
same,relative induction of RFP reporter,[6],0.114%
same,relative induction of RFP reporter,[7],0.571%
same,relative induction of RFP reporter,[8],0.022%
same,relative induction of RFP reporter,[9],0.13%
same,relative induction of RFP reporter,[10],-0.0137%
same,relative induction of RFP reporter,[11],-0.341%
same,relative induction of RFP reporter,[12],-0.13%
same,relative induction of RFP reporter,[13],-0.0287%
same,relative induction of RFP reporter,[14],0.125%
same,relative induction of RFP reporter,[15],-0.143%
same,relative induction of RFP reporter,[16],-0.00409%
same,relative induction of RFP reporter,[17],0.263%
same,relative induction of RFP reporter,[18],0.756%
same,relative induction of RFP reporter,[19],0.0837%
